This note sets out measurements from PubChem BioAssay (NCATS).

“And” between values parts separate entries of the source, which are not always exact repeats. Equal entries are not always repeated. Values without a mark were called inactive. Records with an inconclusive call do not appear. The source made the active and inactive calls. Unless noted, the call rests on the fitted dose curve; in most records, active means well fitted curve in the direction sought with a large enough effect; inconclusive means small, poorly fitted or top-dose-only effect, or another doubt; inactive means no such curve, though single readings can be large; an effect the other way counts as inactive or inconclusive.

Test [1] has as its target Tumor necrosis factor (Homo sapiens) (UniProt P01375). The experiment in a line: qHTS assay to identify small molecules that stimulate Tumor Necrosis Factor-alpha (TNF-alpha) secretion (AID 651757; active means well fitted curve in the direction sought with a large enough effect in the signal ratio; the % refers to the signal ratio; further: 0% is about no effect). Summed up: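 Using 3000 THP-1 cells per well, compounds and controls were applied for 17 hrs at 37 C. Detection followed with two labeled anti-TNF-alpha antibodies (cryptate donor, XL665 acceptor) for 3 hr at room temperature, measured by TR-FRET.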
Background: In qHTS, concentration-response curves come from the screen itself.

The nature of test [2]: qHTS assay for environmental chemicals that activate the Aryl hydrocarbon Receptor (AhR) signaling pathway (AID 651777). Further: % of control where 0% means no effect; nearly all actives have a fitted effect of over 15% in size. To be noted: 1A2-DRE human hepatoma cells, luciferase, 24 h; activation: stronger effect = higher value. Summed up: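 Following a 24 hr incubation with test chemicals at 37 C and 5% CO2, 1A2-DRE human hepatoma cells received One-Glo reagent; after 30 min at room temperature, luciferase output reflected CYP1A2 induction via AhR.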

In test [3] the target is Peroxisome proliferator-activated receptor alpha (Homo sapiens) (UniProt Q07869). Put plainly: qHTS assay for small molecule agonists of the peroxisome proliferator-activated receptor alpha (PPARalpha) signaling pathway (AID 651778). Further: potency means the concentration at half of the fitted maximal effect. On max response: % of control where 0% means no effect. To be noted: PathHunter PPARalpha complementation, chemiluminescence, 6 h; max response: stronger effect = higher value. An outline of the steps:
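Chemiluminescence from complemented enzyme reported PPARalpha activation in cells after 6 hr of compound treatment at 37 C. The detection reagent was incubated for 60 min at room temperature, and compounds were scored as agonists.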

In test [4] the target is Nuclear receptor ROR-gamma (Homo sapiens) (UniProt P51449). The experiment in a line: qHTS assay for small molecule antagonists of the retinoid-related orphan receptor gamma (ROR-gamma) signaling pathway (AID 651802). Further: nearly all actives have a fitted effect of over 60% in size. Further: potency means the concentration at half of the fitted maximal effect. Summed up:
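Doxycycline-induced reporter activity in engineered CHO cells (TET-inducible ROR, RORE-LUC) was measured by luminescence after 16hr compound exposure at 37C.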

Test [5] can be described thus: qHTS assay for small molecule agonists of the antioxidant response element (ARE) signaling pathway measured by Nrf2-dependant transcriptional activity (AID 720636; active means well fitted curve in the direction sought with a large enough effect in the repeat runs; an effect the other way counts as inactive or inconclusive;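 further: HepG2 cells with an ARE-driven luciferase reporter; % of control where 0% means no effect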). Summed up:
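ONE-Glo luminescence, read 30 min after reagent addition at room temperature, reflected ARE reporter activity in HepG2 cells that had been incubated with compound for 16 hr at 37 C in 1% dialyzed FBS.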

The nature of test [6]: qHTS assay for small molecule antagonists of the retinoid-related orphan receptor gamma (ROR-gamma) signaling pathway - cell viability counter screen (AID 720652; active means well fitted curve in the direction sought with a large enough effect in the repeat runs; an effect the other way counts as inactive or inconclusive;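 further: CHO reporter cells with doxycycline-induced ROR-gamma expression; series mostly up to about 92 µM; compound exposure lasted 16 hr before ATP read; on the % scale 0 is the no-effect control and ±100 the full control effect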). Summed up: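 ATP-based viability readout in the ROR-gamma reporter CHO cells after 16 hr compound exposure under doxycycline induction.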
Test [7] can be described thus: qHTS Assay for Identifying Gametocytocidal Compounds (AID 743244).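 Further: on the % scale 0 is the no-effect control and ±100 the full control effect; actives lower the fluorescent signal which means gametocytes are killed.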 To be noted: P. falciparum 3D7 stage III-V gametocytes, alamarBlue, 72 h; max response: stronger effect = lower value. Summed up: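 Compounds are pinned into medium, gametocytes (stage III–V, 3D7, 20,000 cells/well) added, and plates held 72 h at 37 °C in 5% CO2. AlamarBlue follows for 24 h before fluorescence reading.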

Test [8] is described as follows: qHTS assay for cell viability of the p53RE-bla HCT-116 cell line (AID 743292). Further: on the % scale 0 is the no-effect control and ±100 the full control effect; nearly all actives have a fitted effect of over 55% in size. An outline of the steps:
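After plating at 4,000 cells per well and a 5 h rest at 37 C, HCT-116 cells carrying p53RE-bla received test chemicals in DMSO. Sixteen hours later at 37 C, CellTiter-Glo was added and luminescence recorded following 30 min at room temperature.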

Test [9] in a line: qHTS assay for small molecule agonists of the antioxidant response element (ARE) signaling pathway measured by Nrf2-dependant transcriptional activity - cell viability counter screen (AID 720653; active means well fitted curve in the direction sought with a large enough effect in the repeat runs; an effect the other way counts as inactive or inconclusive; further: on the % scale 0 is the no-effect control and ±100 the full control effect). To be noted: ARE-bla HepG2 viability, CellTiter-Glo ATP luminescence, 16 h; stronger effect = lower value. An outline of the steps: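 Cytotoxicity counter screen: intracellular ATP quantified by CellTiter-Glo luminescence in the same ARE-bla HepG2 plates, after 16 h compound exposure and a 2 h beta-lactamase substrate step.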

Test [10] in a line: qHTS assay for cell viability of HEK293 cells (AID 743288). Further: on the % scale 0 is the no-effect control and ±100 the full control effect; nearly all actives have a fitted effect of over 50% in size. Conditions: ATP luminescence (CellTiter-Glo), 18 h, stronger effect = lower value. An outline of the steps:
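HEK293, 18 h, 37 C, ATP luminescence. Cells at 2,000/well were allowed at least 5 h to settle before dosing; CellTiter-Glo developed 30 min at RT.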

The nature of test [11]: qHTS assay to identify small molecules that stimulate interleukin-8 (IL-8) secretion (AID 651758; active means well fitted activation curve with a large enough effect in the signal ratio; the % refers to the signal ratio; further: potency means the concentration at half of the fitted maximal effect; on activation: 0% is about no effect). Summed up:
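Secreted IL-8 measured homogeneously by TR-FRET (two labelled anti-IL-8 antibodies, 1-3 h at room temperature) after a 16 h, 37 C compound treatment of THP-1 cells at 2000 cells/well.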

Test [12] in a line: qHTS for compounds that reverse cellular toxicity of Amyloid beta (A-beta) peptide in yeast: LOPAC Validation Assay (AID 720559).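 Further: plate controls were DMSO for no effect and equimolar ferric chloride plus clioquinol rescue for full effect.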 An outline of the steps:
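Here, A-beta-toxic yeast grow with test compounds at 30 C for 48 hr before optical density at 600 nm is recorded; data are normalized against DMSO and the FeCl3-clioquinol control.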

A short description of test [13]: qHTS for Activators of Parkin Expression: LOPAC Validation Assay (NLuc Reporter) (AID 720572). Summed up: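 Compound effects on Parkin promoter activity were measured as NanoLuc luminescence after 24 h at 37 C. The neuronal reporter line also carried FLuc, which was read first. LOPAC compounds were tested at 7 concentrations, with normalization to DMSO (0%) and positive control (100%).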

Test [14] in a line: qHTS for Activators of Parkin Expression: LOPAC Validation Assay (FLuc Reporter) (AID 720573). An outline of the steps:
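Readout is FLuc luminescence from neuronal reporter cells (Parkin promoter, FLuc plus NLuc) after 24 h compound exposure in dose response. Values normalized to neutral DMSO and positive-control compounds.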

Test [15] deals with T1, Hexokinase-4 (Homo sapiens) + Glucokinase regulatory protein (Homo sapiens) (UniProt P35557+Q14397). The experiment in a line: qHTS assay for inhibitors of recombinant human GCK-GKRP interaction: Diaphorase-coupled assay (AID 743205). Summed up: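 Signal derives from resorufin generated by diaphorase, linked to GCK turnover of glucose (5 mM) and ATP (0.4 mM). Enzyme complex was added after a 20-minute compound preincubation and monitored for 30 minutes.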
T1 sequence (P35557 whole entry, looked up): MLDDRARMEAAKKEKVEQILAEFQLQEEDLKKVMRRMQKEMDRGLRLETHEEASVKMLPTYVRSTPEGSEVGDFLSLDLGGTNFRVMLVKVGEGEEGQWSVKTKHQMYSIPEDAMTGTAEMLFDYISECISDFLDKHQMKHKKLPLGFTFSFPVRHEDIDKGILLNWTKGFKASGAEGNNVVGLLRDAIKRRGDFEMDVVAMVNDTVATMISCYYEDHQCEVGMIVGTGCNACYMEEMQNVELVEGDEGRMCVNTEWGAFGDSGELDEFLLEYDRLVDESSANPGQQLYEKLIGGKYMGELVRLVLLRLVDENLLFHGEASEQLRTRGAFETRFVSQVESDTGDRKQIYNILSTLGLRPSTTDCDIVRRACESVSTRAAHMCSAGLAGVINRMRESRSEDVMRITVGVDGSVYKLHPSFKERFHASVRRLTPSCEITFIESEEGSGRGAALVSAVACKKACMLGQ
T1 sequence (Q14397 whole entry, looked up): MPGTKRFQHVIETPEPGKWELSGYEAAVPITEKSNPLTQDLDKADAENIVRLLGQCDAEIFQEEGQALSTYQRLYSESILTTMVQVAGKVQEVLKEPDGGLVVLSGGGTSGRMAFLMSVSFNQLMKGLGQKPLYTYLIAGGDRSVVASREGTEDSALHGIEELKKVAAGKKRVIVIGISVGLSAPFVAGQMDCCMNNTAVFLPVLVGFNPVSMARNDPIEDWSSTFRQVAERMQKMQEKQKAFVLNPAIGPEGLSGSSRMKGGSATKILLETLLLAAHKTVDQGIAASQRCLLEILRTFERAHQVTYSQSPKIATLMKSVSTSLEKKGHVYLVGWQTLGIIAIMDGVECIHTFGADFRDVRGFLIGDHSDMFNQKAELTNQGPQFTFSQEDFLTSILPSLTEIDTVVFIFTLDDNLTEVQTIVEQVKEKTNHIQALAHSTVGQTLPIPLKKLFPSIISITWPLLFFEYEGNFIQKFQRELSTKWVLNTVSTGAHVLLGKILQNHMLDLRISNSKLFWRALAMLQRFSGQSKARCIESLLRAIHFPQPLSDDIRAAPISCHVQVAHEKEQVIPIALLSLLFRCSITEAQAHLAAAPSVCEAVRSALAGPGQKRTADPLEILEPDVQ

Test [16] deals with T1, Hexokinase-4 (Homo sapiens) + Glucokinase regulatory protein (Homo sapiens). Put plainly: qHTS assay for inhibitors of recombinant human GCK-GKRP interaction: ADP-Glo assay (AID 743206).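 Further: plate controls were DMSO plus enzyme for no effect and no enzyme for full effect.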 Summed up:
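Pin-transferred compounds meet a 15 nM GST-GCK/15 nM FLAG-GKRP/2 uM S6P mix (dispense concentrations). ATP is then added to 0.4 mM final with 5 mM glucose, and the reaction runs 60 min at room temperature. ADP is quantified luminescently.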

The target is the same in test [17]. The experiment in a line: qHTS assay for inhibitors of recombinant human GCK-GKRP interaction: HTRF assay (AID 743207).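 Further: 0% = DMSO with GCK present and -100% = DMSO wells lacking GCK.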 Summed up:
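Titration screening format: recombinant GST-GCK and FLAG-GKRP at 5 nM, S6P at 2 uM, labelled anti-tag antibodies, 60 min at RT, dual-wavelength HTRF readout.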

Chain of Nuclear receptor ROR-gamma (Homo sapiens) (P51449 whole entry, looked up): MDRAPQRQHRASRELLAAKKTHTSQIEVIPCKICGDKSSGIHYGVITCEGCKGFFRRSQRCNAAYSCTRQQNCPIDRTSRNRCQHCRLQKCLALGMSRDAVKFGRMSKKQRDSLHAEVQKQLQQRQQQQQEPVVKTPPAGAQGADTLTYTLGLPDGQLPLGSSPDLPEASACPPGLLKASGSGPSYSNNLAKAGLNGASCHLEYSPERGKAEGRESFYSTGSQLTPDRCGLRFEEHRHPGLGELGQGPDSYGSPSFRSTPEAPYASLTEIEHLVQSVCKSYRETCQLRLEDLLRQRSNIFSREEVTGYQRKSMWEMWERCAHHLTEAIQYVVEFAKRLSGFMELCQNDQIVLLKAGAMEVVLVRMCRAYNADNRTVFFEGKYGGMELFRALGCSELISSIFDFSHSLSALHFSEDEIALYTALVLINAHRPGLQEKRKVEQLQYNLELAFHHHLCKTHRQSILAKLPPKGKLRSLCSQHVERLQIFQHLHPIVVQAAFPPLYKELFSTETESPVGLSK
Chain of Peroxisome proliferator-activated receptor alpha (Homo sapiens) (Q07869 whole entry, looked up): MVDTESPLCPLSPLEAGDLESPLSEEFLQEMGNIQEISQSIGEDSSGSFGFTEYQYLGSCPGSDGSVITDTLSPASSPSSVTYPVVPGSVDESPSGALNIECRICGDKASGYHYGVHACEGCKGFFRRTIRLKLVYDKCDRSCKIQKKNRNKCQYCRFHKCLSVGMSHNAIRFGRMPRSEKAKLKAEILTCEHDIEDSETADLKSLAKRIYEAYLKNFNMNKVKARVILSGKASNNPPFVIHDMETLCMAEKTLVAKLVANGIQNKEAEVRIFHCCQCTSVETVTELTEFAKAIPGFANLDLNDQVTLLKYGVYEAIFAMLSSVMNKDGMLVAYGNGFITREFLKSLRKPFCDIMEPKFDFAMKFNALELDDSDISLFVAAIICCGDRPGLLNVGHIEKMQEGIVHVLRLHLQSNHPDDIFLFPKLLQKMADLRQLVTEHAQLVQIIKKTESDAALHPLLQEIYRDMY
Chain of Tumor necrosis factor (Homo sapiens) (P01375 whole entry, looked up): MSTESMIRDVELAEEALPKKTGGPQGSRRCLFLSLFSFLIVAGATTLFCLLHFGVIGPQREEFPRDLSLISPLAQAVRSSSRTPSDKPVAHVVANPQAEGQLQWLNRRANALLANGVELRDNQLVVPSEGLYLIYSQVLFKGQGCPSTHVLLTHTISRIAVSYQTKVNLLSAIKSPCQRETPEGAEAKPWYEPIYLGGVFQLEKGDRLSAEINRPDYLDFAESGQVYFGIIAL

As for `Oc1c(Cl)cc(Cl)cc1Sc1cc(Cl)cc(Cl)c1O`, the molecule was called inactive in test [1] and in [8]. In test [2], the activation was 4.24% and -3.25%. For the same molecule, the Potency in test [3] is 28.2 µM (active) and 25.1 µM (active); in test [4] it was 4.73 µM (active). The Potency entry in test [5] and in test [6] was “inactive” each time. Further, the max response in [7] is 20.1%.

On to `CCCCCCc1ccc(O)cc1O`, for which the result in [1] and in test [8] was inactive. In test [2], the activation was 1.13% and 0.133%. In addition, the max response is -0.464% and 3.82% in test [3]; -0.701% and 2.74% in [9]; 3.3% in test [7]; -5.8% and 9.71% in test [10]. The Potency result in test [5] was “inactive”.

With `CC(O)C(=O)O` (stereo unspecified), the result in test [1] and in test [8] was inactive. The Potency entry in test [11], in test [4], in test [5] and in test [6] was “inactive” each time. In test [2], the activation is -0.164%. For the same molecule, the max response in test [3] is -0.871%; in test [9], -3.07%; in test [7], -6.68%; in test [10], 1.72%.

With `CN(C)/N=N/c1nc[nH]c1C(N)=O`, the Potency in test [11] is 75 µM (active). Further, the activation in test [2] is 1.65%. Further, the max response was -3.55% in test [3], -9.97% in test [9], 5.22% in test [7] and 4.22% in test [10]. For the same molecule, the Potency result in [4], in [5] and in test [6] was “inactive” throughout. Also, the result in [8] was inactive.

`Cc1cc(=O)n(-c2ccccc2)n1C`: the activation in test [2] was -0.814%. Also, the max response in test [3] was 0.347%; in test [9], -4.23%; in test [7] it was 18.5%; in [10] it was -2.36%. Besides, the Potency entry in test [5] is “inactive”. For the same molecule, the outcome in [8] was inactive.

`CN(C)C(=S)SC(=S)N(C)C`: in test [2], the activation was -0.314%. The figures for the max response in test [3] and in test [9] were 0.0294% and 4.33%, respectively. For the same molecule, in test [5], the Potency entry is “inactive”. Also, in test [8], the molecule was called inactive.

Take `C[C@@H]1C(=O)NC2=Nc3cccc(Cl)c3CN21`: the molecule was classed as inactive in test [12], in test [13], in test [14], in [15], in [16] and in test [17]. The max response in test [7] is -15.6% and 9.95%.
